Source: the supplement of paper PMC6555819

test system: PPARg:RXRa 30nM:10nM, anti-RXR (NR concentration 30 nM, RXRa partner concentration 10 nM); assay: PBM binding z-score (relative to random genomic background probes); higher = stronger binding; sequences stand for … in GC…GCGATTGACAGCGTAGAATGAAGG
Outline: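 On custom Agilent 4×180K arrays, double-stranded probes with 34-nt variable regions carried direct-repeat seeds, single-nucleotide variants, half-site ablations or random human genomic background. Ligand-free nuclear receptor dimers were applied for 1 h, and binding was read with antibodies against each partner (one per run). Binding z-scores come from regression-normalized fluorescence, with the random background probes as reference.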

Question: Which PBM binding z-score does the source give for ATCGAAAGGTCGAAGGTGAGTATACCCACCCGAA here?
Answer: Its PBM binding z-score is 2.14.

Question: TCTTGTAGATCAATAGAGGTTACGAAAGTGCGCT was tested. Which PBM binding z-score did it give?
Answer: Its PBM binding z-score is 2.79.

Question: For TCTTGTTGATCAAGCAGGTTAAGAAAGCCTGAGT, which PBM binding z-score is on record?
Answer: Its PBM binding z-score is 2.49.

Question: Which PBM binding z-score does the source give for CGTCCTAGGTCAAGGTCAGTGAAAGAGACTCGAA here?
Answer: The PBM binding z-score was 1.48.

Question: With GGAACGAGTGCAAAGTTGATAGCATCTGTCGACG as the sequence, how does the PBM binding z-score read?
Answer: Its PBM binding z-score is 0.95.

Question: TCTAGTTGGTCTCGGAGGTCACACACGACGGGTA was tested. Which PBM binding z-score did it give?
Answer: Its PBM binding z-score is 3.33.

Question: Which PBM binding z-score does the source give for CTAACTAGGTCAGAACAGGACAGTGAAGGATGAT here?
Answer: Its PBM binding z-score is 2.43.

Question: Which PBM binding z-score does the source give for TCTTGTAGATCAACAGGAGTTTAAGAAAGATCGA here?
Answer: Its PBM binding z-score is 2.22.

Question: CGTCCACGGTCAATGCTAGGTCAGTGAAAGCATT was tested. Which PBM binding z-score did it give?
Answer: The PBM binding z-score was -0.646.

Question: Which PBM binding z-score does the source give for CCTTACGGGTCACTGACAGGTTAAAGCATTTGGA here?
Answer: Its PBM binding z-score is 1.97.

Question: How did the PBM binding z-score turn out when CCTAGTTGGTCAGGAGGTAACACACCGGATATGA was run?
Answer: The PBM binding z-score was 0.0146.

Question: How did the PBM binding z-score turn out when ATAACGAGGGCAATGAGTTGATAGCACGGGTGGC was run?
Answer: Its PBM binding z-score is 0.221.

Question: How did the PBM binding z-score turn out when GCGACTGGGGCATAGCAGGTTACCATAAGGTTGG was run?
Answer: The PBM binding z-score was -0.371.

Question: Which PBM binding z-score does the source give for TTACCAAGCTGAGCTGAGGTCGTTGATCCAACTC here?
Answer: Its PBM binding z-score is -0.479.

Question: With CGGCCAAGGTCAGAGAGGTCAGTGAATGCCGAGT as the sequence, how does the PBM binding z-score read?
Answer: The PBM binding z-score was 0.655.

Question: GGGACTGGGGCAAAGCAGGTTACCATAAGGTTGG was tested. Which PBM binding z-score did it give?
Answer: Its PBM binding z-score is 0.646.

Question: With TCAGACAAGTGAAGGTAACTCAGGTACGCAGTCG as the sequence, how does the PBM binding z-score read?
Answer: The PBM binding z-score was 3.99.

Question: How did the PBM binding z-score turn out when GCTTGTAGATCACGGTTAAGAAAGACTAAGCTAA was run?
Answer: Its PBM binding z-score is -0.114.

Question: How did the PBM binding z-score turn out when GTTAGTTGGTCAGTAAAAGGTCACACACCGGTCG was run?
Answer: Its PBM binding z-score is 2.66.

Question: With TCATATAGGTAAACAGGTGAAAGTTCGTAAGTTA as the sequence, how does the PBM binding z-score read?
Answer: The PBM binding z-score was 5.93.

Question: Which PBM binding z-score does the source give for ACTAGTTGGTCAGGTGAGGTCACACACAATTCGG here?
Answer: The PBM binding z-score was 0.906.

Question: How did the PBM binding z-score turn out when ATCGAAAGGTCGAAGGTGAGAATACCCACCCGAA was run?
Answer: The PBM binding z-score was 2.85.

Question: For TCTTCTAGATCAAAGGTTAAGAAAGCCGAAGCCT, which PBM binding z-score is on record?
Answer: Its PBM binding z-score is 8.13.

Question: How did the PBM binding z-score turn out when CCTTACGGGTCACGATGTTATAGCACGACGAGCG was run?
Answer: Its PBM binding z-score is 3.09.

Question: GGAATGAGGGCAAAGTTGATAGCATCTGTCGACG was tested. Which PBM binding z-score did it give?
Answer: Its PBM binding z-score is 6.47.

Question: With TCATATAGGTAATACAGGTGACAGTCGGCATCTA as the sequence, how does the PBM binding z-score read?
Answer: The PBM binding z-score was 3.86.

Question: For CCTATTAGTTGACCATAAAGGCAACCGAAGCTCG, which PBM binding z-score is on record?
Answer: The PBM binding z-score was 0.147.

Question: For ATCTCTAGGTAAAGTTCCGTGAAAGATCGATAGA, which PBM binding z-score is on record?
Answer: The PBM binding z-score was 0.751.

Question: With CATCGGAGGACAACAGGAGGTCAGAGCTGCCAGA as the sequence, how does the PBM binding z-score read?
Answer: Its PBM binding z-score is -0.516.

Question: CGTCAAAGTCCAACTAAGGTAACGTAAAGCACGC was tested. Which PBM binding z-score did it give?
Answer: Its PBM binding z-score is -0.0174.

Question: For TTGCCTAGGTCATTCAGGGGCCAGTATAGAAAGC, which PBM binding z-score is on record?
Answer: The PBM binding z-score was 0.187.

Question: How did the PBM binding z-score turn out when ATCTCTAGGTAAAGATAGTTCAGCGAATGCAAAT was run?
Answer: The PBM binding z-score was 0.395.

Question: ATCTCTAGGTAAGACTCAGTTCAGTGAAGAACGC was tested. Which PBM binding z-score did it give?
Answer: The PBM binding z-score was 0.412.

Question: For AAACCAAGGTGATCGTGAGGTCGTTGATACTAAC, which PBM binding z-score is on record?
Answer: The PBM binding z-score was -0.322.

Question: Which PBM binding z-score does the source give for GTACCAAGGTGAATAGATCGTTGATGAGTAGGCG here?
Answer: The PBM binding z-score was 0.296.

Question: With CCTCGGAGGACAACAGGAGCTCAGAGCTGCCAGA as the sequence, how does the PBM binding z-score read?
Answer: The PBM binding z-score was -0.714.

Question: Which PBM binding z-score does the source give for CAAGCTAGGTCACAGAGGTCAAAGTCCGTGCGTA here?
Answer: The PBM binding z-score was 3.68.

Question: For ACTTTTAGTTGACTTAGGGCAACCGATACGACGC, which PBM binding z-score is on record?
Answer: Its PBM binding z-score is 0.607.

Question: Which PBM binding z-score does the source give for TCTATTAGTTGAAGGGTAACCGACGAGTCCGTTT here?
Answer: The PBM binding z-score was 4.16.
